The values below come from ChEMBL document CHEMBL2218924, “A broad activity screen in support of a chemogenomic map for kinase signalling research and drug discovery” (Biochem J, 2013).

For assay [1], the target named is T1, Ephrin type-B receptor 1 (Homo sapiens) (UniProt P54762).
T1 sequence (whole entry): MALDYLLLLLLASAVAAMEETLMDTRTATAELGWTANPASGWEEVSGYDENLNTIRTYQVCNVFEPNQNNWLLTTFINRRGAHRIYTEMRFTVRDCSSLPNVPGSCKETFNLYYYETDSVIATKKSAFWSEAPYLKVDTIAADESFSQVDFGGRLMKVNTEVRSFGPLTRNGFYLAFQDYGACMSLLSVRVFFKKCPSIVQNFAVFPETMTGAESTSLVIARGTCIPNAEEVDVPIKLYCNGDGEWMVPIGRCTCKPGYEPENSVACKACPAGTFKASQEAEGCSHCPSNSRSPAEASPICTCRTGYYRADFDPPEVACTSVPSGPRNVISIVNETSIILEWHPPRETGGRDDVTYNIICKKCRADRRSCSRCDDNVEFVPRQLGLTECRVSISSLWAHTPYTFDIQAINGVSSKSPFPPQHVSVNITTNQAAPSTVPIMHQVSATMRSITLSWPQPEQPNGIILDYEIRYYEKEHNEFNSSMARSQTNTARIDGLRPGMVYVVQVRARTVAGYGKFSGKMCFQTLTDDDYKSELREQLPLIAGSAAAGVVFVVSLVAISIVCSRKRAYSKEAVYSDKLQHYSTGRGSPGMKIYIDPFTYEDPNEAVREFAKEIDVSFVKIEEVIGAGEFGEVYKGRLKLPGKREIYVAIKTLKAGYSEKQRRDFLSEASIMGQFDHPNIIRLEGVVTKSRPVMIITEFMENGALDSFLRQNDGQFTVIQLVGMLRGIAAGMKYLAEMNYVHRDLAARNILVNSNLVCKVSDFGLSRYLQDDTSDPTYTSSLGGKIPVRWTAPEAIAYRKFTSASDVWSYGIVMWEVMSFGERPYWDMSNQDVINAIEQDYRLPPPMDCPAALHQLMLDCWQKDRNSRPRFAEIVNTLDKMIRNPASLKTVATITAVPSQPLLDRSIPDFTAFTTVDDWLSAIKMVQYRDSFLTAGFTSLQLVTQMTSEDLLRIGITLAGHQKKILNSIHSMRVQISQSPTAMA
The settings on record: at 10 µM.

Assay [2] has as its target T2, Ephrin type-B receptor 2 (Homo sapiens) (UniProt P29323).
T2 sequence (whole entry): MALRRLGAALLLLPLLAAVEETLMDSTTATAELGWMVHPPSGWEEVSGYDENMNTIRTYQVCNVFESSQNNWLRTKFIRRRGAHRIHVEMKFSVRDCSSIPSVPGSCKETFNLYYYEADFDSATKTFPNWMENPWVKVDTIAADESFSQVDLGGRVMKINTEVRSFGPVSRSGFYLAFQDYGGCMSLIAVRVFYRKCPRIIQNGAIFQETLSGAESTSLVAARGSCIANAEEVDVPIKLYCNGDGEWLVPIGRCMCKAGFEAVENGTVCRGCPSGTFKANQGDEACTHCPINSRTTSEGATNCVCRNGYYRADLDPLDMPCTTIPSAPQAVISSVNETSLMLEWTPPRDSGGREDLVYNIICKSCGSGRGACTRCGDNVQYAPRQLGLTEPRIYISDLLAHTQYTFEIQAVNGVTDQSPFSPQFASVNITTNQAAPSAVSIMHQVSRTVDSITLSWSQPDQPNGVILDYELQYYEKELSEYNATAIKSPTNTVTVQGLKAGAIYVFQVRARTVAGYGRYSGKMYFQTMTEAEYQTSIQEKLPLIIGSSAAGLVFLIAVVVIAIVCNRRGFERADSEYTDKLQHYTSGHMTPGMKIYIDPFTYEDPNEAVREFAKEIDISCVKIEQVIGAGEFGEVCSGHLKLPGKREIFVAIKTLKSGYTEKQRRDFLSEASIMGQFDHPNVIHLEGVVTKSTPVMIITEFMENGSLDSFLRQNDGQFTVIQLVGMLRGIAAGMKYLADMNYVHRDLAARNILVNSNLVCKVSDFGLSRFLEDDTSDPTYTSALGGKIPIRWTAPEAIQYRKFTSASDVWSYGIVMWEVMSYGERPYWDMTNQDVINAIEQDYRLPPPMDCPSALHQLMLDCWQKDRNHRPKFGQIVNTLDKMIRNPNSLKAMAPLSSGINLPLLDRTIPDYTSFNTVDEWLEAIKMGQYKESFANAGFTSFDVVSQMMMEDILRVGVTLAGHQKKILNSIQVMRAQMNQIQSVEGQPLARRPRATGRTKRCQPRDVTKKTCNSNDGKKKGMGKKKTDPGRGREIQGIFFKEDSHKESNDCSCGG
The following applies: at 1 µM.

In assay [3] the target is T2, Ephrin type-B receptor 2 (Homo sapiens). The following applies: at 10 µM.
For assay [4], the target named is T3, Ephrin type-B receptor 3 (Homo sapiens) (UniProt P54753).
T3 sequence (whole entry): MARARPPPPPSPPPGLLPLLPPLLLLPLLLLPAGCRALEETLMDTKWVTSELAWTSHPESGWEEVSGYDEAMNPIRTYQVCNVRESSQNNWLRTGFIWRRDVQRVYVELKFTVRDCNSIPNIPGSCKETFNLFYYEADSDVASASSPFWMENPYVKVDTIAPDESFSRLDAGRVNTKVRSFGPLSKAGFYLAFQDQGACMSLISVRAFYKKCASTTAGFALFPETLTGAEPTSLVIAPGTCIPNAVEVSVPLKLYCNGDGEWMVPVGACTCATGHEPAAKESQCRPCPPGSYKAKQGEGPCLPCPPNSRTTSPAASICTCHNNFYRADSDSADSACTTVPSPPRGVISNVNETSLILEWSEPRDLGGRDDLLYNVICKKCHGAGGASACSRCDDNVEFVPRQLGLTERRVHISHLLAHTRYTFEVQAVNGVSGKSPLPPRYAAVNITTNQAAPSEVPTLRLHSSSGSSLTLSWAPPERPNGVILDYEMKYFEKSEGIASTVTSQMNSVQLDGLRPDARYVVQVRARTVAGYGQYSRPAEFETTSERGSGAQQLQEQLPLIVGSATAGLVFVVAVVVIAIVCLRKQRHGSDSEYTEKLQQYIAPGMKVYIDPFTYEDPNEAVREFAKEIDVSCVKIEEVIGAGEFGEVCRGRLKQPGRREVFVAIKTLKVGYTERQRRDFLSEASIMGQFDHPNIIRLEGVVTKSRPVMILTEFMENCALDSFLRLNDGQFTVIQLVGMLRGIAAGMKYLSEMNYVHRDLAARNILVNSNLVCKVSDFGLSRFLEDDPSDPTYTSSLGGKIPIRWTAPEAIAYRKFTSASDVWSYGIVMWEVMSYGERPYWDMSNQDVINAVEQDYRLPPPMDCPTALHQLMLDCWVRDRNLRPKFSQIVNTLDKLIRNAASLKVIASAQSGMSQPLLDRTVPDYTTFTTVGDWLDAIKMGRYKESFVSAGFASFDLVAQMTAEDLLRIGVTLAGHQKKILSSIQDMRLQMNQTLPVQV
The settings on record: at 1 µM.

In assay [5] the target is T3, Ephrin type-B receptor 3 (Homo sapiens). The settings on record: at 10 µM.
Assay [6] concerns the target T4, Ephrin type-B receptor 4 (Homo sapiens) (UniProt P54760).
T4 sequence (whole entry): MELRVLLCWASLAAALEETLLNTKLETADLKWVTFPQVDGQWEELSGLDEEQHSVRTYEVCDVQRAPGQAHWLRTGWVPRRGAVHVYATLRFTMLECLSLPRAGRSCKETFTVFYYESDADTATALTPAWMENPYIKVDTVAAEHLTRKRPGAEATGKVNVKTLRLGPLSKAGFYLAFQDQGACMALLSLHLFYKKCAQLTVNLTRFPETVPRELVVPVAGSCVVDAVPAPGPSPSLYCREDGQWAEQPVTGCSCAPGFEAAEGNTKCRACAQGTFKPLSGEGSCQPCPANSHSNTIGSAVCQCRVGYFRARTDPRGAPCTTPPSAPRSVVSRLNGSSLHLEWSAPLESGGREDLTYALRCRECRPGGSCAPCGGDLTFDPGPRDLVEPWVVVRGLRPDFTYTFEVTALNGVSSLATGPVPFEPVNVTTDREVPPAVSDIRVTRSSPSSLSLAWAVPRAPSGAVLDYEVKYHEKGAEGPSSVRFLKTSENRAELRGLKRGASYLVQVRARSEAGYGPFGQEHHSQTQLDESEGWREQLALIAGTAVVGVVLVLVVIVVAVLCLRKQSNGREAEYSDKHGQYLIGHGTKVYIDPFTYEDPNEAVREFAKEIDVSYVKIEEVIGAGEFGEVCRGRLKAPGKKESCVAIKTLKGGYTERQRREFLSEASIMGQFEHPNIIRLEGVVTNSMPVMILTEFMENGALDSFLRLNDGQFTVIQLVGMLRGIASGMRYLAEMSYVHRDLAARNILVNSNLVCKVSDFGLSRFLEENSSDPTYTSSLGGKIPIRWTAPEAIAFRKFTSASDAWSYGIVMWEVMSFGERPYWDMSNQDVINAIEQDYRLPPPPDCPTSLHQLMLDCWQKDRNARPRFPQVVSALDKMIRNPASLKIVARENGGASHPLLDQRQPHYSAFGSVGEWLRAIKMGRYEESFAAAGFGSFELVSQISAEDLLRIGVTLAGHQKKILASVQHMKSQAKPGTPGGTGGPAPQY
The settings on record: at 1 µM.

Assay [7] deals with T4, Ephrin type-B receptor 4 (Homo sapiens). The settings on record: at 10 µM.
In assay [8] the target is Receptor tyrosine-protein kinase erbB-4 (Homo sapiens) (UniProt Q15303). The settings on record: at 1 µM.
Sequence of Receptor tyrosine-protein kinase erbB-4 (Homo sapiens) (Q15303 whole entry): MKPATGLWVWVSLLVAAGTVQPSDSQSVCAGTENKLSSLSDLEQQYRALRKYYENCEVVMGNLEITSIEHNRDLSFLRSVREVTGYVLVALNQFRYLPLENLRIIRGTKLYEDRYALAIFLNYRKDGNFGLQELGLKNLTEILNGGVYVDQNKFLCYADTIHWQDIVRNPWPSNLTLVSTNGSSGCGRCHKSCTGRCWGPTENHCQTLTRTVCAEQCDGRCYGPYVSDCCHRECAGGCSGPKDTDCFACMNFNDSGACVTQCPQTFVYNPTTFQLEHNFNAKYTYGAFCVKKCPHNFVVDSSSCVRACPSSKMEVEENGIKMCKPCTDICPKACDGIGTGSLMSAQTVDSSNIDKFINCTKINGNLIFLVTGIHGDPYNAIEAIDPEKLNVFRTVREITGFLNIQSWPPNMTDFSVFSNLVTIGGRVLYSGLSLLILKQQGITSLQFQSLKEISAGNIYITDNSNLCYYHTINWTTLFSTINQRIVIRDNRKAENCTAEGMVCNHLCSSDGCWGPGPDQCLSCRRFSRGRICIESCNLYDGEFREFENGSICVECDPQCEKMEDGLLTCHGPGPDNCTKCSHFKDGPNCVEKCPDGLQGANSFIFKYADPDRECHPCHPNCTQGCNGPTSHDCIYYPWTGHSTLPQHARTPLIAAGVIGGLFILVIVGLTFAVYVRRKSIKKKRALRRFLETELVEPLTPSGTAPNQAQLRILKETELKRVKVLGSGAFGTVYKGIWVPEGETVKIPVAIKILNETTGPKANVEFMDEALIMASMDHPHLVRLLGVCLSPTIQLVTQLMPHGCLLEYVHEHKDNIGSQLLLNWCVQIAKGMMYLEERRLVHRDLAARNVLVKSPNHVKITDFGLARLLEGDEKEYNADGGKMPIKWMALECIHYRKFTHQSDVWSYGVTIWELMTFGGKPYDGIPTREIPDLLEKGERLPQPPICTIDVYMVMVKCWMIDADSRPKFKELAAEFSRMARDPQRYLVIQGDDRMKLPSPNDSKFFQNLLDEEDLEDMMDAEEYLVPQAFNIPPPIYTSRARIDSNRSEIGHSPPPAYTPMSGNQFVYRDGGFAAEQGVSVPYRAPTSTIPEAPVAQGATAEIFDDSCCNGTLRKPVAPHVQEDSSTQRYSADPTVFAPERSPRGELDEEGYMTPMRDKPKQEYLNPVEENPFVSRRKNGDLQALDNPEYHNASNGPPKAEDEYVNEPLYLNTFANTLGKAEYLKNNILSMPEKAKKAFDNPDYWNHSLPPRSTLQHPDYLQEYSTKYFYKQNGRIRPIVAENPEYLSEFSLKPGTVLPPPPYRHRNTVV
Assay [9] shares this target. The following applies: at 10 µM.
Assay [10] has as its target Focal adhesion kinase 1 (Homo sapiens) (UniProt Q05397). The following applies: at 1 µM.

Sequence of Focal adhesion kinase 1 (Homo sapiens) (Q05397 2-1052 limits assumed): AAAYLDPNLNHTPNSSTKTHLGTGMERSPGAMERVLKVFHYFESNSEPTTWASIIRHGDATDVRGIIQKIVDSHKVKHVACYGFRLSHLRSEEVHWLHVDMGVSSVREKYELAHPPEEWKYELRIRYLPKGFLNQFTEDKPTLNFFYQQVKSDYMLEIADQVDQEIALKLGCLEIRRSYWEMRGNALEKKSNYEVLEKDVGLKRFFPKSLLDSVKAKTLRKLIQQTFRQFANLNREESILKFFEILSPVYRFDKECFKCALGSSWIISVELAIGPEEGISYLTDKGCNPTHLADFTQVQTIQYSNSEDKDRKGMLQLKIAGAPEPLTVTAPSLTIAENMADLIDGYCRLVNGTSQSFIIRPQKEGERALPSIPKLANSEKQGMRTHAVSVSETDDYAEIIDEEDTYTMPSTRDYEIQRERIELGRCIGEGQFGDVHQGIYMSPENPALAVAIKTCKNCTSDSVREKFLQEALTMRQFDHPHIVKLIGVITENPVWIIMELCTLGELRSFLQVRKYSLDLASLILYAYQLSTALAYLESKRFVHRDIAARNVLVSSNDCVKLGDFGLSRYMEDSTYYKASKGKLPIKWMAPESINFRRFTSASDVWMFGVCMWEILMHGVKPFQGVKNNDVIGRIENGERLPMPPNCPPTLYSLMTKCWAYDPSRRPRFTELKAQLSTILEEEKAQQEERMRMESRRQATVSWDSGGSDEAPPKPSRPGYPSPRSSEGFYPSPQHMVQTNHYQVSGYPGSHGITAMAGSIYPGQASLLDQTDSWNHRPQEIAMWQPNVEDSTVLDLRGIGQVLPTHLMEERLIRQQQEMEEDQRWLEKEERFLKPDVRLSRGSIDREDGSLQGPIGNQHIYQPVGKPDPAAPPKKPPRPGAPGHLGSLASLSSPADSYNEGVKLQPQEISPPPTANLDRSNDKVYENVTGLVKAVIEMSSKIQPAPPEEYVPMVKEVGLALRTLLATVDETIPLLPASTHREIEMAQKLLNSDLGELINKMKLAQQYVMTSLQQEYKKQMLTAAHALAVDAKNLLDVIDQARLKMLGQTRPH

Take `O=C1Nc2ccc3ncsc3c2/C1=C/c1c[nH]cn1`: the residual activity (usually the signal under treatment as a percentage of the control signal) was 9% in [1]; 87% in [2]; 29% in assay [3]; 120% (inactive) in assay [4]; 131% in [5]; 79% in assay [6]. Further, the residual activity was 29% in assay [7], 88% in assay [8], 102% in assay [9] and 73% in assay [10].
